PubChem BioAssay
Values without a mark were called inactive. The source made the active and inactive calls.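 How the source made its calls, unless noted: active means mean inhibition above 46.5%, the solvent-only control mean plus 3 SD; inactive means the rest.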

Experiments:
[1] = tested on: transactivating tegument protein VP16 (Human herpesvirus 1); assay: VP16 transactivation reporter inhibitors, counter-screen for SRC2 inhibitor project, cell-based, luminescence, single concentration (AID 652007; in the data active means inhibition above about 36%); details: cell-based VP16 transactivation luciferase reporter, at 8.9 µM, hits give high values
[2] = biological target: Nuclear receptor coactivator 2 (Homo sapiens) (UniProt Q15596); assay: SRC2 coactivator transcriptional activity inhibitors, confirmation, cell-based, luminescence, HEK293, triplicate (AID 652008); details: HEK293 GAL4-SRC2 luciferase reporter, at 8.9 µM, hits give high values;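 further: 0% = DMSO-treated cells and 100% = Gossypol at 36 µM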
Nuclear receptor coactivator 2 (Homo sapiens), sequence (Q15596 whole entry, looked up, the tested form may be a part): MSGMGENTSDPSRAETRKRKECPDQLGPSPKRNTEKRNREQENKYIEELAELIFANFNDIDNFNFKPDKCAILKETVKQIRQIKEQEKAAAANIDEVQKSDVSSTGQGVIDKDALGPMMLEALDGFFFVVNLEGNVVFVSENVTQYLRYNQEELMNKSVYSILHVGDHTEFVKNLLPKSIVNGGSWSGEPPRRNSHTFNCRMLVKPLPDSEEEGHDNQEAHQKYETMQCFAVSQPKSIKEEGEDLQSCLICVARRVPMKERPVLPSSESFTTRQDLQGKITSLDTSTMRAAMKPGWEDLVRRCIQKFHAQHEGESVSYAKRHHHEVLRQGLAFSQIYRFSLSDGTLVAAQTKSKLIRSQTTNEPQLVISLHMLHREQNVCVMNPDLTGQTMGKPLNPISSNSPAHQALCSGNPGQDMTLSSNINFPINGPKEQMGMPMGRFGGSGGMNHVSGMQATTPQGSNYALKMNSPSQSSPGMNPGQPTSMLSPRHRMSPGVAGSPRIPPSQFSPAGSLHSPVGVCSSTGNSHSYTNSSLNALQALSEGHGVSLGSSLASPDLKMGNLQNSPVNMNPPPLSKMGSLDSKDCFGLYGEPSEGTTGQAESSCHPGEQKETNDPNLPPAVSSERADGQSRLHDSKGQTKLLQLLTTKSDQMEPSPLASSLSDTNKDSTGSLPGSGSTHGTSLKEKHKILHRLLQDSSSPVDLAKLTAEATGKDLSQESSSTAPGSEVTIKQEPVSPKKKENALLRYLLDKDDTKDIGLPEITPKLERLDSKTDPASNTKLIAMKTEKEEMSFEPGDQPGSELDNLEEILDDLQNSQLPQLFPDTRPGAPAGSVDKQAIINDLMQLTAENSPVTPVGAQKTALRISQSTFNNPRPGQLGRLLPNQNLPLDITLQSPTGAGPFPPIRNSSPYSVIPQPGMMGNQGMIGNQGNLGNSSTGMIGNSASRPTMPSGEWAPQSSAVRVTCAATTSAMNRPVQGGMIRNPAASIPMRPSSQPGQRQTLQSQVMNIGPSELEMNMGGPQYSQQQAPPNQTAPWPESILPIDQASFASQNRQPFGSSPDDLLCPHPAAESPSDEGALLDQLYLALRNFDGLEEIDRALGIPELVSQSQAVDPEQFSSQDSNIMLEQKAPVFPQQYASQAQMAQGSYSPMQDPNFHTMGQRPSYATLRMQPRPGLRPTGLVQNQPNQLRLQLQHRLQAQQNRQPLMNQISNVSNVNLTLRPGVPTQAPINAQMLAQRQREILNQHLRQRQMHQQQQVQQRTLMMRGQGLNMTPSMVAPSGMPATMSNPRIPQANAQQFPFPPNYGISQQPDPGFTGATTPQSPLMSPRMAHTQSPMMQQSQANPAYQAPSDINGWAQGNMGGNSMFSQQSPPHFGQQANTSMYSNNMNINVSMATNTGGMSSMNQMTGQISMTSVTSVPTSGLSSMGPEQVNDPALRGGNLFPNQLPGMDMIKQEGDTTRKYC

In the case of `Cc1cc(C)cc(C(=O)NC(=S)Nc2ccc(-c3cc4ccccc4oc3=O)cc2)c1`, the inhibition [1] is reported as -8.51% and the inhibition [2] is reported as 46.7% (active).
`O=C(c1ccc(CS(=O)Cc2ccc(Cl)cc2)o1)N1CCN(c2ccccn2)CC1` (stereo not drawn) was tested, and the inhibition [1] was -9.03% and the inhibition [2] was -6.91%.
`Cc1ccc(Cn2ccc(=O)c(OCc3c(Cl)cccc3Cl)c2C)cc1` showed an inhibition [1] of 11.9% and an inhibition [2] of 13.3%.
For `COCCN=C1Sc2nc3c(C)cccc3cc2CN1Cc1ccco1`, the inhibition [1] was -12% and the inhibition [2] was 4.64%.
In the case of `COc1ccc2c(c1)/C(=C\c1cccc(/C=C3/C(=O)Nc4ccc(OC)cc43)n1)C(=O)N2`, the inhibition [1] is reported as 90.5% (active) and the inhibition [2] is reported as 76.2% (active).
`CC(=O)c1ccc(OCCCC(=O)N2CCN(S(=O)(=O)c3ccc(C)cc3C)CC2)cc1` gave an inhibition [1] of 7.87% and an inhibition [2] of 0.39%.
In the case of `COc1ccccc1CNS(=O)(=O)c1ccc(-c2cc(C)no2)cc1`, the inhibition [1] is reported as -13% and the inhibition [2] is reported as -7.27%.
In the case of `O=c1cc(-c2ccc(O)cc2)oc2ccc3ccccc3c12`, the inhibition [1] is reported as 5.39% and the inhibition [2] is reported as 50.8% (active).
`O=C(CCl)N(c1ccccc1)c1ccccc1` was tested, and the inhibition [1] was 9.78% and the inhibition [2] was 44.2%.
In the case of `O=C(Nc1ncc([N+](=O)[O-])s1)c1ccc2c(c1)OCO2`, the inhibition [1] is reported as -5.69% and the inhibition [2] is reported as 37.6%.
For `CCC(C)Nc1nc(C)nc2c1oc1ccccc12` (stereo not drawn), the inhibition [1] was 2.3% and the inhibition [2] was 3.55%.
With `CC(=O)N1CCOc2ccc(S(=O)(=O)NCC3CCC(C(=O)Nc4ccc(C)cn4)CC3)cc21` (stereo not drawn) the inhibition [1] was 14.8% and the inhibition [2] was 15.4%.
Compound `Cc1ccc2cc(CN(Cc3ccco3)S(=O)(=O)c3c(C)ccc4nsnc34)c(=O)[nH]c2c1` has an inhibition [1] of 26.5% and an inhibition [2] of 14.2%.
`CCOc1ccc(-c2nc(CSCC(=O)NC3CCN(Cc4ccccc4)CC3)c(C)o2)cc1` was tested, and the inhibition [1] was 8.65% and the inhibition [2] was 19.7%.
In the case of `Cc1cc(C)c(C)c(N=Nc2nc3ccccc3n2C)c1C`, the inhibition [1] is reported as -75.3% and the inhibition [2] is reported as 49.7% (active).
`CC(OC(=O)C1=COCCO1)C(=O)Nc1ccc(Cl)cn1` (stereo not drawn) was tested, and the inhibition [1] was -6.28% and the inhibition [2] was -20.4%.
With `Cc1cc(-c2ccccc2)n(-c2cc(N/N=C/c3ccccc3O)ncn2)n1` the inhibition [1] was -0.63% and the inhibition [2] was 51.5% (active).
`COc1ccc(CN2CCN(Cc3ccc(C(F)(F)F)cc3)CC2)cc1` showed an inhibition [1] of 10.7% and an inhibition [2] of 22.6%.
With `CN(C)CCCN(C(=O)CCOc1ccccc1)c1nc2c(F)cccc2s1` the inhibition [1] was -2.69% and the inhibition [2] was 20.6%.
`C[C@@H]1C[C@H]2O[C@@H]2/C=C\C=C\C(=O)Cc2cc(O)cc(O)c2C(=O)O1` was tested, and the inhibition [1] was 34.7% and the inhibition [2] was 15.2%.
For `O=[N+]([O-])c1cc(C(F)(F)F)ccc1NCCCCNS(=O)(=O)c1ccc(Cl)cc1`, the inhibition [1] was 3.03% and the inhibition [2] was 43.3%.
With `CC(C)OC(=O)c1ccc(NCc2cc(O)ccc2O)cc1` the inhibition [1] was 51.7% (active) and the inhibition [2] was 54.8% (active).
In the case of `COc1ccc(O)c(/C=N/NC(=O)c2ccc(CSc3nc(C)cc(C)n3)cc2)c1`, the inhibition [1] is reported as 0.19% and the inhibition [2] is reported as 26.4%.
`COc1cc(CNS(=O)(=O)c2ccc3c(c2)CC(C)N3C(=O)C2CCC2)cc(OC)c1OC` (stereo not drawn) showed an inhibition [1] of 5.37% and an inhibition [2] of 29.3%.
For `COc1cc(NC(=O)CSCC(=O)Nc2cccc(C(F)(F)F)c2)c(Cl)cc1Cl`, the inhibition [1] was 5.02% and the inhibition [2] was 5.14%.
In the case of `CCOc1ccc(NS(=O)(=O)c2ccc(C(=O)NC3CCN(Cc4ccccc4)CC3)cc2)cc1`, the inhibition [1] is reported as -3.23% and the inhibition [2] is reported as 8.19%.
With `O=C(c1ccccc1Nc1ccc(SC(F)F)cc1)N1CCCCCC1` the inhibition [1] was 2.12% and the inhibition [2] was 4.87%.
Work on `Cc1cc(C(=O)CN2C(=O)C(=O)N(Cc3ccccc3)C2=O)c(C)n1-c1ccc2c(c1)OCCO2` yielded an inhibition [1] of -14.1% and an inhibition [2] of -36%.
With `NNC(=O)c1[nH]c2ccc(Br)cc2c1-c1ccccc1` the inhibition [1] was -11.1% and the inhibition [2] was -1.32%.
With `CCCCN1CC(COCc2ccccc2)Oc2cccc(NCc3cc(OC)c(OC)c(OC)c3)c2S1(=O)=O` (stereo not drawn) the inhibition [1] was -12.2% and the inhibition [2] was 13.4%.
In the case of `FC(F)(F)c1cnc(NNC(=S)Nc2ccccc2)c(Cl)c1`, the inhibition [1] is reported as 10.3% and the inhibition [2] is reported as 14%.
`COc1ccc(OC)c(S(=O)(=O)Nc2ccc3c(c2)OCCO3)c1` showed an inhibition [1] of -22.5% and an inhibition [2] of 21.2%.
For `N#Cc1ccccc1COc1ccc(/C=C/C(=O)O)cc1`, the inhibition [1] was 57.9% (active) and the inhibition [2] was 76.8% (active).
`Cc1ccc(Nc2nc(N)nc(CN3CCN(Cc4ccc5c(c4)OCO5)CC3)n2)cc1` showed an inhibition [1] of -10.2% and an inhibition [2] of -18.2%.
In the case of `O=S(=O)(Nc1cc(Sc2cccc3cccnc23)c(O)c2ccccc12)c1ccccc1`, the inhibition [1] is reported as 97.2% (active) and the inhibition [2] is reported as 98.7% (active).
Compound `Cc1ccc(S(=O)(=O)/N=C(\N)c2ccc(F)cc2)cc1` has an inhibition [1] of 5.17% and an inhibition [2] of -14.9%.
In the case of `O=C(Nc1ccc2c(c1)OCCO2)NC1(C(F)(F)F)Oc2ccccc2O1`, the inhibition [1] is reported as -12.8% and the inhibition [2] is reported as 43.7%.
In the case of `CC1CC(C)(C)Nc2ccc(OC(=O)c3ccco3)cc21` (stereo not drawn), the inhibition [1] is reported as -46.6% and the inhibition [2] is reported as 46.8% (active).
Work on `CCOC(=O)C1CCN(c2ncnc3c2cnn3-c2ccc(OC)cc2)CC1` yielded an inhibition [1] of -22.3% and an inhibition [2] of 39.2%.
Work on `CN1CCN(c2ccc(NC(=O)c3cc(S(N)(=O)=O)ccc3N3CCOCC3)cc2)CC1` yielded an inhibition [1] of -1.08% and an inhibition [2] of -8.5%.
For `CCCc1ncc(CN2CCC(C(=O)Nc3cccc(-c4cscn4)c3)CC2)cn1`, the inhibition [1] was 12.2% and the inhibition [2] was 15.5%.
`O=C(CSc1nc2nc(-c3cccs3)cc(C(F)(F)F)c2c(=O)[nH]1)C(F)(F)F` gave an inhibition [1] of -28.3% and an inhibition [2] of 10%.
In the case of `CCOc1ccc(-n2c(C)nc3cc(C(=O)NCC4CCCO4)ccc32)cc1` (stereo not drawn), the inhibition [1] is reported as -16.6% and the inhibition [2] is reported as -3.58%.
For `O=C(COC(=O)c1ccc(Br)o1)NCC(=O)Nc1ccc(F)cc1`, the inhibition [1] was -21% and the inhibition [2] was -15.8%.
Work on `CCCC(=O)Nc1cccc(NC(=O)c2ccccc2Br)c1` yielded an inhibition [1] of -0.46% and an inhibition [2] of -17.8%.
Compound `COCc1cc(C)[nH]c(=O)c1C(=O)NC12CC3CC(CC(C3)C1)C2` has an inhibition [1] of 15.4% and an inhibition [2] of -11%.
With `Cc1nc([N+](=O)[O-])c(Br)n1Cc1ccc(Cl)c(Cl)c1` the inhibition [1] was 10.6% and the inhibition [2] was 43.9%.
In the case of `COc1ccc(C(=O)N/N=C\c2coc3ccc(Cl)cc3c2=O)cc1`, the inhibition [1] is reported as 3.52% and the inhibition [2] is reported as 5.31%.
With `COc1ccc(NC(=O)COc2coc(CN3CCN(c4ccccc4)CC3)cc2=O)cc1` the inhibition [1] was -6.47% and the inhibition [2] was -1.96%.
